# Reference: PubChem BioAssay AID624267 (The Scripps Research Institute Molecular Screening Center, 2012)
# Several values for one entry are separate records, joined by “and”; a condition that tells them apart may be missing. Equal values may be shown once. In all, about 360,000 compounds went through this assay and about 1,400 (0.39%) were called active. For the sample, actives were picked, then their nearest neighbours and some compounds at random. A number with no mark means an inactive call. Cut-off read from the data, not from the text of the source: active = inhibition above about 21%; inactive = the rest.
# Target: Receptor-interacting serine/threonine-protein kinase 2 (Homo sapiens) (UniProt O43353)
# Sequence (O43353 whole entry, looked up): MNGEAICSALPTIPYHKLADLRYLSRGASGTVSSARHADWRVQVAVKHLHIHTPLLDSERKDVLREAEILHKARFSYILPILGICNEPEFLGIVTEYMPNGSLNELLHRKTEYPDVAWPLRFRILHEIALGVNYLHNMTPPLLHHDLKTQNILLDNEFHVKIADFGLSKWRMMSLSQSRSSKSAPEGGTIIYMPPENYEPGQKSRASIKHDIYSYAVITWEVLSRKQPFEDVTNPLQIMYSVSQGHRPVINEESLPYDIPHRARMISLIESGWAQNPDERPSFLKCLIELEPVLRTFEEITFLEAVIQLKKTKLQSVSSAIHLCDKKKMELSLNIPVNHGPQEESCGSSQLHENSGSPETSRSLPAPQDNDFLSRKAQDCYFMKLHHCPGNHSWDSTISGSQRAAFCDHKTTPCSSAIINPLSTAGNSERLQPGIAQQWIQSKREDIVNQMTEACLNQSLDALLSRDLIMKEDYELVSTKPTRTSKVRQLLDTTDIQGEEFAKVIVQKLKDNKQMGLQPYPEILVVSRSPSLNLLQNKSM
# Experiment: inhibitors of RIPK2 association with NOD2 – fluorescence, CHO cells, BLA complementation, primary screen (AID 624267);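 note: 0% = vehicle only and 100% = reference blocker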
# Details: CHO BLA complementation NOD2-RIPK2, CCF4 ratio; at 4.98 µM; stronger effect = higher value
row,Structure (SMILES),inhibition
1,O=[N+]([O-])c1ccc(C(S(=O)(=O)Cc2ccccc2)S(=O)(=O)Cc2ccccc2)cc1,-0.41%
2,Cc1cccc(COc2ccccc2/C=N/Nc2ccc([N+](=O)[O-])cc2)c1,31.1% (active)
3,CCOc1ccc(NC(=O)C/C(C)=N/NC(=O)Cc2cccs2)cc1,-21.5%
4,COc1ccc(C)cc1NC(=O)CCS(=O)(=O)c1cccc2nonc12,4.16%
5,Nc1c(C(=O)c2cccs2)sc2nsc(SCCN3CCCCC3)c12,37.8% (active)
6,C[C@@H](NC(=O)c1nc[nH]c1C(=O)N1CCN(C(=O)OC(C)(C)C)CC1)c1ccccc1,1.84%
7,CCCc1cc(=O)oc2c(C)c(OCC(=O)Nc3ccccn3)ccc12,-2.73%
8,Nc1ncnc2c1ncn2[C@@H]1O[C@H](C(=O)NS(=O)(=O)c2c(Cl)nc3sccn23)[C@@H](O)[C@H]1O,-5.91%
9,CCc1cccc(C)c1NS(=O)(=O)c1c(C)nc2sccn2c1=O,6.35%
10,CC(C)Oc1ccc(C2NC(=O)NC2=O)cc1 (stereo not given),-8.11%
11,C/C(=N\NS(=O)(=O)c1ccc(Cl)cc1)c1ccc(NC(=O)c2ccco2)cc1,7.02%
12,O=S(=O)(c1ccccc1)N(Cc1cccc(F)c1)c1ccccc1,-10.2%
13,O=C(Cc1cccs1)Nc1ccc([N+](=O)[O-])cc1,3.09%
14,COc1ccc(CCNS(=O)(=O)c2ccc(F)cc2)cc1OC,-9.46%
15,O=[N+]([O-])c1ccc(COc2ccccc2CN2CCOCC2)cc1,-0.03%
16,C=CC(COCc1ccccc1)N(Cc1ccccc1)S(=O)(=O)c1ccccc1Br (stereo not given),0.84%
17,Cc1ccc(N(C(=O)c2sc(C)nc2C)C(C(=O)NC(C)(C)C)c2ccncc2)cc1 (stereo not given),-19.7%
18,CC(OC(=O)c1cc2ccccc2o1)C(=O)Nc1ccc(N2CCOCC2)cc1 (stereo not given),-6.36%
19,COc1ccc(NC(=O)C(c2ccncc2)n2c(=O)c(-c3cc4ccccc4[nH]3)nc3ccccc32)cc1 (stereo not given),37.2% (active)
20,CN(C)CCCO/N=C(\c1ccccc1)c1ccncc1,-6.88%
21,Cn1c(SCC(=O)NC2CCCCC2)nnc1-c1ccc(N)cc1,-8.42%
22,Cc1cccc(OC(C)C(=O)N2CCc3ccccc3C2)c1 (stereo not given),-10.7%
23,O=C(CN1CCOCC1)Nc1c2c(nc3c1CCC3)CCC2,-11.5%
24,CC(=O)Nc1cccc(Nc2ccc(C#N)cc2)c1,3.65%

row,Structure (SMILES),inhibition
1,Cn1nnnc1SCC(=O)NNC(=O)c1ccc(Br)cc1,-2.01%
2,FC(F)(F)C1CCCN(c2nsc3ccccc23)C1 (stereo not given),31% (active)
3,CN(CC(=O)Nc1ccc(F)cc1)CC(=O)N1CCCCC1,3.04%
4,O=C(CS(=O)(=O)Cc1ccccc1)Nc1cccnc1,-7.99%
5,Cc1ccc(S(=O)(=O)NC(=O)N2CCCN(Cc3ccc(F)cc3)CC2)cc1,8.13%
6,COc1cc(C)c(C(C)C)cc1S(=O)(=O)n1ccnc1,-1.8%
7,COc1ccc(-c2nc3n(c2Br)CCC3)cc1,-7.99%
8,O[C@@H]1C[C@H](c2ccccc2)N(Cc2cccs2)C[C@H]1n1cc(C2CC2)nn1,-9.47%
9,CC1=C(C(=O)OC2CCCCC2)C(c2cccnc2)n2ncnc2N1 (stereo not given),7.46%
10,CCc1nc2ccc(C(=O)NCc3ccc(OC)cc3)cn2c1N(CC)Cc1cccc(Br)c1,6.44%
11,O=C1C(C=NCC2CCCO2)=C(O)c2ccccc21 (stereo not given),-5.23%
12,O=C(NN1C(=O)C2C3C=CC(O3)C2C1=O)c1ccncc1 (stereo not given),-1.04%
13,COc1ccc(C2=CC(c3cccc(OC)c3)n3nnnc3N2)cc1 (stereo not given),26.8% (active)
14,CCOC(=O)Cc1c(C)nc2c(C#N)c(C)nn2c1C,1.59%
15,O=C(/C=C(O)/C=C/c1ccc(O)cc1)/C=C/c1ccc(O)cc1,56.9% (active)
16,CCOc1ccc(-c2nnc3ccc(SC)nn23)cc1,9.56%
17,CCSc1ccccc1C(=O)Nc1ccc2c(c1)OCO2,1.86%
18,O=[N+]([O-])c1c(NCCO)cc(Sc2nc3ccccc3s2)c2nonc12,86.9% (active)
19,Nc1cccc2c1C(=O)N(Cc1nnc(-c3ccccc3Br)o1)C2=O,27.5% (active)
20,CCN(C(=O)COC(=O)C1CCN(S(=O)(=O)c2ccc(C)c(C)c2)CC1)C1CCS(=O)(=O)C1 (stereo not given),-0.71%
21,O=C(Oc1ccccc1Cl)c1ccc(N2CCOCC2)c([N+](=O)[O-])c1,1.05%
22,Cc1ccc(C(=O)N/N=C/c2sc(=O)n(Cc3cccc(C(=O)O)c3)c2Cl)cc1,-4.49%
23,O=C(CN1C(=O)NC2(CCOc3ccccc32)C1=O)Nc1cccc([N+](=O)[O-])c1 (stereo not given),5.36%
24,CCc1ccc(OC2(C)CCN(CCOc3ccc(C)cc3)C2)cc1 (stereo not given),0.79%

row,Structure (SMILES),inhibition
1,O=C(Cc1csc(Nc2nc(=S)[nH]c3ccccc23)n1)NCCCN1CCN(c2cccc(Cl)c2)CC1,38.1% (active)
2,O=C1CC(C(F)(F)C(F)(F)C(F)(F)C(F)(F)F)=Nc2ccccc2N1,24.9% (active)
3,COc1ccc(C(C(=O)NC(C)(C)C)N(C(=O)Cn2nnc3ccccc32)c2ccc(C(C)=O)cc2)cc1O (stereo not given),1.81%
4,COc1cc2nnn(-c3ccncc3)c2cc1OC,-0.06%
5,Cc1cc(C)n2nc(C(=O)OCC(=O)N(CCC#N)c3ccc(F)cc3)nc2n1,5.67%
6,O=C(Nc1ccccc1)c1nnsc1S(=O)(=O)c1ccc(Cl)cc1,56.9% (active)
7,COc1ccc(OC)c(N=Cc2c(O)[nH]c3ccccc23)c1,68.3% (active)
8,CN1CCN(CCCNC(=O)c2ccc(/C=C3\Oc4ccccc4N(Cc4ccc(Cl)cc4)C3=O)cc2)CC1,33.1% (active)
9,O=S(=O)(Nc1ccccn1)c1cccc(S(=O)(=O)c2ccc(Cl)cc2)c1,-8.24%
10,COc1ccc(C(CNC(=O)COc2ccc([N+](=O)[O-])cc2)N2CCCCC2)cc1 (stereo not given),0.77%
11,CCOC(=O)C1(Cc2cccc(OC)c2)CCN(Cc2csc(C(C)=O)c2)CC1,-2.05%
12,CCOc1ccc(S(=O)(=O)NCc2ccc3c(c2)OCO3)cc1C,-3.55%
13,Cc1ccnc(NS(=O)(=O)c2ccc(NC(=O)c3oc4ccccc4c3C)cc2)n1,7.08%
14,N#Cc1cc([N+](=O)[O-])ccc1NCC1CCCO1 (stereo not given),-32.9%
15,Cc1ccc(C(=O)CN2C(=O)NC3(CCOc4ccccc43)C2=O)s1 (stereo not given),-4.27%
16,COc1ccccc1C(=O)NC(CCSC)C(=O)N1CCN(C/C=C/c2ccccc2)CC1 (stereo not given),0.75%
17,Oc1ccc2ccc3cccc[n+]3c2c1,23.5% (active)
18,O=C(Nc1ccc(CSc2ccccc2)cc1)c1ccc(CN2CCOCC2)cc1,-2.26%
19,Cc1cccc(-n2ncc(Cl)c(Cl)c2=O)c1,32.6% (active)
20,CC(=O)c1cc(C#N)c(N2CC(C)OC(C)C2)nc1C (stereo not given),0.19%
21,Cc1nnc(NC2=NCCCCC2)o1,-2.4%
22,CC(C)(C)c1ccc(CCC2OCC(CN3CCOCC3)O2)cc1 (stereo not given),-4.96%
23,COc1ccc(-c2nc3cnccn3c2NC2CCCCC2)cc1-c1cccc(Cl)c1,27.1% (active) and 52.4% (active)
24,N#Cc1cccc(NC(=O)COC(=O)c2ccccc2C(=O)c2ccc(Cl)c([N+](=O)[O-])c2)c1,39.9% (active)

row,Structure (SMILES),inhibition
1,COc1ccc(-c2cc(C(F)(F)F)nc(S(C)(=O)=O)n2)cc1OC,36.7% (active)
2,COc1ccccc1C(=O)Nc1nc2nc(-c3ccccc3)cc(=O)n2[nH]1,-2.48%
3,CCN(CC)CCCC(C)n1c2nc(=O)[nH]c(=O)c-2nc2cc(Cl)ccc21 (stereo not given),31.2% (active)
4,Cc1cccc(NC(=O)c2nc(S(=O)(=O)Cc3ccccc3)ncc2Cl)c1,90.3% (active)
5,CN(CCC(=O)Nc1cc(S(=O)(=O)N(C)C)ccc1Cl)CC(=O)Nc1ccc(F)cc1,-1.55%
6,CCOc1ccc(/C(O)=C2/C(=O)C(=O)N(Cc3cccnc3)C2c2ccc(N(C)C)cc2)c(C)c1 (stereo not given),-5.35%
7,O=C(O)CCS(=O)(=O)c1ccc(-c2ccccc2)cc1,-5.35%
8,COc1ccc(-c2nc3cc(C)ccn3c2NC2CCCCC2)cc1SC1CCCCC1,-6.71% and 17.4%
9,COC(=O)C1=C(C(=O)c2ccc(C)cc2)C(c2ccccc2)n2nnnc2N1 (stereo not given),2.81%
10,COc1ccc(C)cc1NC(=S)Nc1ccccc1SC,-5.8%
11,OC(CN=c1sc2ccccc2n1CC(O)COc1ccccc1)COc1ccccc1 (stereo not given),-11.1%
12,Cc1ccc2[nH]c(C)c(CCNC(=O)NC3CCCCC3)c2c1,10.4%
13,COc1ccc(NC(C)=O)cc1NC(=O)CN1CCN(C2c3ccccc3-c3ccccc32)CC1,-1.12%
14,O=C(CCCN1C(=O)CSc2ncccc21)N1CCN(c2cccc(C(F)(F)F)c2)CC1,3.16%
15,[O-][n+]1onc2c1CCc1[nH]c(-c3ccccc3)nc1-2,-6.67%
16,O=[N+]([O-])c1cc(S(=O)(=O)NCCc2ccccn2)ccc1Cl,5.34%
17,COc1ccc(CCNC(=O)CCc2cn(C)c3ccccc23)c(OC)c1,3.29%
18,COc1ccc(C(C[N+](=O)[O-])n2nc(C)cc2C)cc1 (stereo not given),26.6% (active)
19,NS(=O)(=O)c1cccc(NC(=O)COC(=O)c2cc([N+](=O)[O-])ccc2N2CCCC2)c1,-11.1%
20,O=C(CSc1ncn[nH]1)Nc1nc2c(F)c(F)c(F)cc2s1,2.77%
21,COCCCN(C(=S)Nc1c(C)cc(C)cc1C)C(C)c1ccncc1 (stereo not given),-3.93%
22,O=C(Cc1ccccc1)Nc1c(Cl)ccc2nsnc12,-10.4%
23,COc1ccc(C2CC(c3cccs3)Nc3nnnn32)cc1 (stereo not given),-2.81%
